Reference: the supplement of paper PMC3334620
In all, about 33,000 sequences were measured (“E-score (-0.5 to 0.5)”: median about -0.036, highest 2% from about 0.37 on). What follows is part of a selection rich in the highest values, with near analogues and random picks from the rest.

target: T1, Yer064c (UniProt P40041); assay: PBM E-score (8-mer binding enrichment) (E-score (-0.5 to 0.5)); higher = stronger / more preferred TF binding; conditions: protein concentration: 200 nM; construct: GST-full length
T1 sequence: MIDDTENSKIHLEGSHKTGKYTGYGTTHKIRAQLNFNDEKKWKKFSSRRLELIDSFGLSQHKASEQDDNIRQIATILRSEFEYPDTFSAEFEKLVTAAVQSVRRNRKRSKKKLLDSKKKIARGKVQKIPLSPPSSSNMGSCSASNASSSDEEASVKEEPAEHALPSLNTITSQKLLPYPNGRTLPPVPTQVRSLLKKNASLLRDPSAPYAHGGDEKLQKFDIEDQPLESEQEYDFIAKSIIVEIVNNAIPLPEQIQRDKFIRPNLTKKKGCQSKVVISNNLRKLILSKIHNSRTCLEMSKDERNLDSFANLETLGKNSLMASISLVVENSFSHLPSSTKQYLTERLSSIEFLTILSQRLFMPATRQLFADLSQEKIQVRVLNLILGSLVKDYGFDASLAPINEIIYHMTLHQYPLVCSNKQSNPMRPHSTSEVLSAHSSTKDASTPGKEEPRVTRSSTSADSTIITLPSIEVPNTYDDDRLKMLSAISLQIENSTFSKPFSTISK
Method in brief: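 Detection of bound protein used fluorescent anti-GST, with scans normalised by masliner. The proteins were GST-tagged yeast transcription factors applied at about 100-200 nM to universal all-10-mer Agilent arrays made double-stranded by primer extension. Each ungapped eight-base word, pooled with its reverse complement, was scored with an E-score from the Universal PBM Analysis Suite.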

| Sequence | PBM E-score |
| --- | --- |
| AGTGATAA | -0.0496 |
| TATACTCA | 0.317 |
| TTTAGAAA | 0.0151 |
| GCCGTGCC | -0.24 |
| CACTCGCC | -0.0244 |
| ACAAGTCC | -0.047 |
| AGAAGTAT | 0.0717 |
| CGATAGTC | 0.422 |
| ACAGAGTA | 0.0495 |
| AAGCATGT | -0.0498 |
| TACGCATA | -0.0887 |
| CAGTCGCA | 0.15 |
| CACGAGTC | 0.39 |
| GCTAATCA | 0.372 |
| AGGAGTTG | -0.0388 |
| AGTCGTCA | 0.389 |
| AACATTAA | -0.00496 |
| ATTGGTCA | 0.0959 |
| CGACTAAG | 0.399 |
| AATCTTAA | 0.244 |
| GATCATAC | -0.0115 |
| GTCATGAC | 0.432 |
| GGTCAACC | -0.0162 |
| CCACTCCA | -0.0978 |
| CGGTTGAC | 0.0774 |

| Sequence | PBM E-score |
| --- | --- |
| ACCTTCGA | 0.00431 |
| AGTAGTAG | 0.00559 |
| CTCAGTCC | 0.255 |
| CCGCCAAG | -0.149 |
| GCTCATCA | 0.184 |
| GGTAGTCA | 0.479 |
| GGCACCCC | -0.215 |
| ATTCACCG | 0.0472 |
| CCTATAGC | -0.178 |
| AGCATGAT | 0.26 |
| GGCCGTCA | -0.262 |
| CAGACTGC | 0.0507 |
| TACAGTAA | 0.128 |
| CCGACTTA | 0.263 |
| CGTGTATA | 0.0534 |
| CGTGACTC | 0.481 |
| GACGACCC | -0.217 |
| AACTATGC | -0.153 |
| GTGGCATA | -0.194 |
| ATGACTGG | 0.409 |
| ACCAACTG | -0.097 |
| AAGACTCA | 0.48 |
| AGACTAGA | 0.276 |
| GCTCATAC | -0.0113 |
| TAGCCGCA | -0.0712 |

| Sequence | PBM E-score |
| --- | --- |
| GTCAGTCA | 0.451 |
| AATCAGCT | 0.389 |
| GGGACTGA | 0.119 |
| ATTCTCTG | 0.0149 |
| AGCTACCA | 0.0223 |
| AATCAATC | 0.301 |
| ACCCAGAT | -0.0932 |
| GATAGTAA | 0.149 |
| AGTCGCTA | 0.371 |
| AGGAATCG | 0.235 |
| CGTCAACA | -0.189 |
| AGTCGCAG | 0.367 |
| GGCAACTA | -0.0239 |
| AGTCGATG | 0.249 |
| ACAGAGTG | 0.0565 |
| ATGCCGAG | -0.0321 |
| CATCACCG | 0.156 |
| ACACCAGG | -0.148 |
| AATCATAC | 0.451 |
| CGAGTCCG | 0.272 |
| AGGGGGGA | -0.362 |
| CAGTCTCC | 0.211 |
| GAAGCGGA | -0.189 |
| ATTGGGTA | -0.138 |
| ACACTCTG | -0.0556 |

| Sequence | PBM E-score |
| --- | --- |
| ATCATCGA | 0.31 |
| CTTAGGCC | -0.115 |
| AGCACTCA | 0.119 |
| CATCATGC | 0.0857 |
| AGCTACGG | -0.0957 |
| AGAAGTCG | 0.207 |
| GCAGTCCC | -0.00282 |
| GACTAACC | 0.44 |
| CTATAGTA | 0.0624 |
| AACTCCCA | -0.184 |
| ACTCCAAT | 0.238 |
| CCGGAGGC | -0.154 |
| AGTAATCC | 0.0831 |
| ATCACAGG | 0.166 |
| GGAAGTGA | 0.0158 |
| AGTCAGTC | 0.442 |
| AAACGAGA | 0.0214 |
| AGCGCATC | -0.0879 |
| CGACACTA | -0.0389 |
| AAAGACAT | -0.156 |
| CTAACCGA | 0.171 |
| CCCCCCAA | -0.315 |
| GAGGACAC | -0.221 |
| ACAGTCAG | 0.378 |
| AGCGACTG | 0.255 |

| Sequence | PBM E-score |
| --- | --- |
| ATTTAGTA | 0.253 |
| CAGTCACC | 0.423 |
| CATAGTCC | 0.304 |
| TGAGGAAA | -0.0935 |
| ACTGTCAA | -0.0537 |
| GCGTAGAC | -0.0194 |
| AAAAGTCA | 0.374 |
| ACTCATTG | 0.382 |
| GACTAGTA | 0.391 |
| CTTCTGCC | -0.225 |
| TGCGTAAA | 0.026 |
| CAGGTTGA | 0.0225 |
| GAATCAGC | 0.417 |
| AAGGAGTG | -0.187 |
| ACGACTCC | 0.423 |
| ACGCGACG | -0.164 |
| GGCCGGGA | -0.134 |
| CCCACATA | 0.0317 |
| CATGAGTA | 0.341 |
| TACTAAGA | 0.113 |
| ATTCATGG | 0.224 |
| CTTGACGC | -0.268 |
| CCTCACCA | -0.134 |
| ATGGATGG | -0.0396 |
| AGTCATGA | 0.485 |

| Sequence | PBM E-score |
| --- | --- |
| ACAATCAC | 0.351 |
| AGTCAGGA | 0.417 |
| AACTAGCA | -0.00106 |
| AAAGACTA | 0.392 |
| GGACTCCC | 0.214 |
| TACTAGCA | 0.0217 |
| CTCGCGCA | -0.0489 |
| GTAATCAA | 0.325 |
| ACCCATAT | 0.216 |
| AGTCAACC | 0.442 |
| CATCTACG | 0.104 |
| CGGATTAA | 0.208 |
| CCCTACGA | 0.0187 |
| ATTCGAAG | 0.15 |
| AGAATCAC | 0.374 |
| AACTGACC | -0.163 |
| CGACTCCC | 0.404 |
| GACTAATA | 0.445 |
| CCTTCTGA | -0.0564 |
| AGACTCCT | 0.337 |
| CTGCATTC | -0.0186 |
| CTGACTGC | 0.348 |
| AGAGAGGG | -0.162 |
| ATTGACTA | 0.428 |
| CATAGGGG | -0.149 |

| Sequence | PBM E-score |
| --- | --- |
| ATTCACAG | 0.078 |
| ACTCACTC | 0.371 |
| GCGCAGGA | -0.0398 |
| ATGTCTCC | 0.216 |
| AACTGGCT | -0.28 |
| CTGACTAA | 0.48 |
| GACTAGCA | 0.374 |
| AGGAGCGC | -0.205 |
| GATAATCC | -0.0741 |
| CTGACTTC | 0.392 |
| AAGACTGT | 0.254 |
| CAGTAAAG | 0.0694 |
| ACTGACAC | 0.0326 |
| CCTCTGCA | -0.264 |
| GAAGCGTA | -0.151 |
| GGTGAGCA | -0.00163 |
| GCGACTGA | 0.31 |
| AATAATCG | 0.104 |
| AATTAGTC | 0.446 |
| CACAGTCC | 0.132 |
| AATTAATT | 0.177 |
| CAAAAGCC | -0.227 |
